Sampled rows, rich in hits. Any-hit rate of the full collection: about 4.1%.
NALP1 inh: inhibitors of NALP1 inflammasome in yeast | S. cerevisiae NALP1/ASC/caspase-1 growth, X-gal OD620, 72 h | inhibition, % at 10 µM | 280,000 compounds, 0.61% hits; in the data active = inhibition mostly above about 24%, no sharp cut-off; inactive = mostly below about 32%
TIM10 inh: TIM10 yeast growth inhibition; S. cerevisiae TIM10 strain growth, BacTiter-Glo luminescence, 24 h; inhibition, % at 10 µM; 330,000 compounds, 1.4% hits;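 active = inhibition of 40% or more at the single tested concentration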;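 note: wild-type TIM10 isogenic control strain grown at permissive 25 °C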
tim23-1 inh: growth inhibitors of tim23-1 mutant yeast | S. cerevisiae tim23-1 growth, BacTiter-Glo luminescence, 24 h | inhibition, % at 20 µM | 330,000 compounds, 1.3% hits | AID 463212;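 active = growth inhibition of the mutant yeast at or above 50%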;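 note: temperature-sensitive mutant grown at 25 °C; plate controls were DMSO-treated mutant yeast for no effect and medium wells lacking yeast for full effect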
NALP3 yeast inh: blocks the NALP3 inflammasome reconstituted in yeast. Yeast reconstituted NLRP3/ASC/caspase-1, beta-gal luminescence, 24 h. inhibition, % at 10 µM. 330,000 compounds, 0.39% hits;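 active = inhibition of 50% or more; inactive = inhibition below 50%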;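 note: plate controls were induced DMSO wells for no effect and uninduced yeast grown without galactose for full effect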
tim10-1 inh: tim10-1 yeast growth inhibition; S. cerevisiae tim10-1 ts strain growth, BacTiter-Glo, 24 h; 330,000 compounds, 2.2% hits; inhibition, % at 20 µM;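 active = inhibition of at least 40%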;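 note: mutant grown at 25 °C; 0% = DMSO wells with yeast and 100% = wells holding no yeast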
tim10-1 confirm: confirmation of tim10-1 mutant yeast growth inhibitors | S. cerevisiae tim10-1 ts strain growth, BacTiter-Glo, 24 h | shares compounds with tim10-1 inh | 7,400 compounds, 56% hits | inhibition, % at 20 µM;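 active = inhibition of yeast growth at or above a set limit in either of two repeat tests at 20 µM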;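 note: tim10-1 mutant grown at permissive 25 °C to find synthetic lethal compounds; 0% = DMSO yeast wells and 100% = medium wells without yeast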
* marks the source's active call; other numbers are inactive results; · = not tested or not shown.

SMILES | NALP1 inh | TIM10 inh | tim23-1 inh | NALP3 yeast inh | tim10-1 inh | tim10-1 confirm
CC(C)OC(=O)CSc1nnc(-c2cnccn2)n1-c1ccc(Cl)cc1 | 15.0 | 10.5 | 25.0 | -2.8 | 41.4* | 21.0
CCN(CC)C(=O)c1ccc(COc2ccccc2Cl)cc1 | 0.5 | 20.0 | 6.5 | 22.4 | 41.8* | 29.6
CC1C2CC(C(CN(C)C)/C2=N/O)C1(C)C (stereo unspecified) | 8.8 | -5.5 | 16.1 | 0.4 | 44.4* | 8.8
Cc1ccc(C2C3C(=O)N(c4ccc(C)cc4)C(=O)C3N3CCCN23)cc1 (stereo unspecified) | · | 13.7 | -11.9 | 16.2 | -1.7 | ·
O=C(/C=C/Nc1ccccc1Oc1ccccc1)c1ccco1 | 2.1 | 23.1 | 28.7 | 13.2 | 42.7* | 15.7
S=C(Nc1ccc(Cl)cc1)c1nc2ccccc2[nH]1 | 16.5 | 37.6 | 36.2 | 8.8 | 48.5* | 35.9*
CC(C)c1cc(C(C)C)c(S(=O)(=O)NNC(=O)c2ccncc2)c(C(C)C)c1 | 12.7 | 33.3 | 36.6 | -4.9 | 49.8* | 21.2
Fc1ccccc1C1c2[nH]c3ccccc3c2CCN1Cc1ccoc1 (stereo unspecified) | 13.2 | 18.1 | 20.4 | -7.0 | 38.5 | ·
COc1c(OC(C)=O)ccc(/C=C/c2ccc3ccccc3n2)c1[N+](=O)[O-] | 36.3 | 39.5 | 47.7 | 15.9 | 47.5* | 32.0*
Cc1cc(C(F)(F)F)c2c(C)nn(-c3ccccc3)c2n1 | · | 9.7 | -1.0 | 3.6 | 6.8 | ·
CC(C)(C)c1ccc(NC(=O)N2CCN(c3ccc([N+](=O)[O-])cn3)CC2)cc1 | 11.0 | 18.4 | 16.2 | 6.6 | 21.9 | ·
COc1cccc(CN2C(=O)NC3(CCCCCC3)C2=O)c1 | 6.5 | 1.0 | 0.1 | 6.7 | 0.7 | ·
Cc1c(Cl)cccc1-n1c(SCC(=O)N2CCC(C(=O)O)CC2)nc2ccccc2c1=O | 18.3 | 2.2 | 18.8 | 16.4 | 16.0 | ·
Fc1ccccc1/C=C1\CCCC2=C1NC(=S)NC2c1ccccc1F (stereo unspecified) | 13.2 | 36.7 | 39.3 | 33.5 | 41.2* | 15.3
CC(C)(C)C(=O)NCCN1C(=O)S/C(=C\c2ccc([N+](=O)[O-])cc2)C1=O | 43.0 | 34.5 | 45.0 | 16.5 | 57.5* | 44.4*
CSCCC(=O)N1CCCC(CNC(=O)c2ccc(-c3ccccc3)cc2)C1 (stereo unspecified) | 17.3 | 22.6 | 32.9 | 11.1 | 40.1* | 27.9
O=C(N/N=C/c1ccccc1[N+](=O)[O-])c1ccncc1 | 5.1 | -11.3 | 4.8 | 5.3 | 17.3 | ·
Cn1cnnc1SCC(=O)Nc1ccccc1Oc1ccccc1 | -32.2 | 8.3 | 6.1 | -10.1 | 14.6 | ·
Cc1cc(SCC(=O)Nc2cccnc2Cl)nc2ccccc12 | 3.9 | -1.9 | 14.8 | -7.6 | -6.4 | ·
Cc1cccc(C(=O)Nc2ccccc2C(=O)OCC(=O)Nc2ccc(C#N)cc2)c1 | 26.7 | 38.2 | 20.1 | 7.6 | 43.3* | 11.2
Cc1cc(C)nc(N(C#N)Cc2cccc(Cl)c2)n1 | -1.1 | 19.0 | 30.9 | -6.4 | 9.9 | ·
CC(NC(=O)/C(C#N)=C/c1ccco1)c1ccccc1 (stereo unspecified) | · | -25.8 | 6.5 | -5.7 | -5.4 | ·
Cc1ccc(/C=C2\CCC3=C2OC(N)=C(C#N)C3c2ccc(C)cc2)cc1 (stereo unspecified) | 3.9 | 20.3 | 37.6 | 3.3 | 46.5* | 34.3*
CC1=CC2=C(OC1N(C)C)c1cccc3cccc(c13)C2=O (stereo unspecified) | -28.7 | 37.1 | 14.4 | -29.8 | 46.7* | 54.8*
COc1ccc(NC(=O)C2CCN(c3nc(C)cc(C)n3)CC2)cc1 | -9.3 | 9.0 | 2.8 | -1.8 | 14.6 | ·
SMILES | NALP1 inh | TIM10 inh | tim23-1 inh | NALP3 yeast inh | tim10-1 inh | tim10-1 confirm
CCn1c(=O)c(CCC(=O)NCC2CCCO2)c(C)c2c(C)nn(-c3ccc(C)cc3)c21 (stereo unspecified) | -0.5 | 3.4 | 10.4 | 17.6 | 41.4* | -7.4
O=C(NNC(=S)NCc1ccccc1)c1ccccc1OC(F)F | 6.8 | 11.8 | 21.7 | 3.4 | 16.7 | ·
COc1ccc(N2CCN(C(=O)CSc3nnc(-c4cc5ccccc5cc4O)n3C)CC2)cc1 | -1.3 | 22.4 | 32.7 | 4.6 | 45.3* | 18.8
O=C(Cc1ccsc1)NNC(=O)c1ccccc1Cl | · | -9.3 | -5.3 | 9.1 | -1.1 | ·
O=C(NCc1cccnc1)c1ccc(Br)s1 | · | -23.4 | -6.8 | 7.4 | -0.3 | ·
COc1ccc(OCC(=O)Nc2ccncc2)cc1 | · | -10.9 | 8.9 | 3.5 | 5.4 | ·
CC(=O)/C(N=Nc1ccc(OC(F)(F)F)cc1)=C(\C)O | · | -12.8 | -16.1 | 12.7 | -2.2 | ·
COC(=O)c1c(C)[nH]c(C(=O)C(C)OC(=O)C2CC2)c1C (stereo unspecified) | · | 5.5 | -2.9 | 8.1 | 4.5 | ·
C[n+]1c(-c2ccccc2)sc([S-])c1-c1ccccc1 | · | -9.1 | 8.2 | -10.0 | 13.4 | ·
S=c1[nH]nc(C23CC4CC(CC(C4)C2)C3)n1Cc1ccco1 | 11.1 | 22.1 | 23.9 | 14.3 | 40.4* | 25.1
Cc1cc(C(=O)COC(=O)COc2ccc(C#N)cc2)c(C)n1C1CC1 | · | 0.4 | 32.7 | 12.7 | 23.4 | ·
CC(C)CCNC(=O)CCn1nc(-c2ccc(Cl)cc2)ccc1=O | -6.6 | -4.4 | 18.6 | 11.9 | 27.8 | ·
COc1cc(NC(=O)COC(=O)CCOc2ccc(C)cc2)cc(OC)c1 | 15.2 | 14.3 | 27.0 | 6.3 | 20.9 | ·
Cc1ccc(C(=O)NNC(=S)NC(=O)c2ccccc2)cc1 | · | 25.3 | 21.4 | 47.2 | -4.4 | ·
COCc1cc(C)nc2sc(C(=O)NCCO)c(-n3cccc3)c12 | 8.2 | -3.2 | 6.7 | 1.4 | 11.3 | ·
CC1(C)Cc2c(C#N)c(N3CCN(C(=O)c4ccccc4)CC3)nc(-c3ccco3)c2CS1 | -7.2 | 24.8 | 18.0 | 3.5 | 43.8* | 32.8*
Cc1ccc(C(=O)NCCC2=CCCCC2)cc1S(=O)(=O)N1CCOCC1 | · | -6.4 | 23.1 | 12.2 | 19.7 | ·
O=C(NNC(=S)Nc1cccc(C(F)(F)F)c1)c1ccc(Cl)cc1Cl | 13.2 | 17.2 | 39.9 | 16.1 | 51.6* | 46.4*
COc1cc(NC(=O)c2cc(-c3ccccc3Cl)on2)cc(OC)c1OC | 14.0 | 12.7 | 40.3 | 39.4 | 45.1* | 22.6
N#Cc1c(NC(=S)NC(=O)Cc2cccs2)sc2c1CCCCC2 | 0.5 | 18.5 | 33.5 | 4.3 | 46.6* | 28.6
O=[N+]([O-])c1ccc(/C=N/Nc2nc(N3CCOCC3)nc(N3CCOCC3)n2)cc1 | 3.2 | -5.4 | -0.8 | 2.0 | 6.7 | ·
N#Cc1c(NC(=O)c2ccc(Cn3cc(Br)cn3)o2)sc2c1CCCCC2 | 5.8 | 35.5 | 41.3 | 14.0 | 32.4 | ·
CCOC(=O)C1CCN(c2cc3c(cc2NC(=O)c2ccccc2OCC)n(C)c(=O)n3C)CC1 | 6.4 | -19.9 | 30.4 | 23.7 | 47.5* | -0.4
C[n+]1cccc2c(Br)ccc([O-])c21 | 26.8 | 12.6 | 9.1 | 14.9 | 20.5 | ·
CCCCc1ccc(NC(=S)Nc2ccc(Nc3ccc(OC)cc3)cc2)cc1 | 20.5 | 19.7 | 33.7 | 35.2 | 45.2* | 35.4*
C#CCOCCOCCOCCNc1nc(N2CCN(C(=O)CCCCCCCCCCNC(=O)[C@H]([C@@H](C)CC)n3cc(CCCCCN)nn3)CC2)nc(N2CCN(C(=O)CCCCCCCCCCNC(=O)[C@H]([C@@H](C)CC)n3cc(CCCCN=C(N)N)nn3)CC2)n1 | · | -8.8 | 40.4 | 26.3 | 13.6 | ·

Assay outcomes (PubChem)
